The whole screen tested about 65,000 compounds, of which about 2,100 (3.2%) showed an effect of 50% or more. The median lay at about -52%. This is one part of a sample in which strong results are shown more often than they occur.

The assay relates to Plasmodium falciparum. Nature of the assay: Screen against P. falciparum Asexual Blood Stage (ABS), at 5uM. To be noted: tested at 5 uM. It counts as functional, Dd2.
As for `CCOc1ccc(N(C)Cc2nnc(C)o2)cc1`, the INHIBITION is reported as 27.1%.
To `CCS(=O)(=O)N[C@H]1CN(CC(C)(C)N2CCOCC2)C[C@@H]1C1CC1` belongs -11.1%.
Turning to `CC(=O)Nc1c(C)noc1C=Cc1ccc(S(=O)(=O)N2CCCC2)cc1`, the INHIBITION is listed as 11.8%.
To `O=C(NCc1ccncc1)Nc1cc(C(F)(F)F)c[nH]c1=O` belongs -57.7%; to `CN1CCN(C(=O)c2cnsn2)c2cc(F)ccc21`, -79.3%; to `Cc1nc(CO[C@@H]2CN(Cc3cnn(C)c3)[C@@H]3COC[C@@H]32)cs1`, -12.8%.
To `CN(Cc1ccco1)[C@@H]1CN(CC2CCOCC2)[C@@H]2CCCO[C@H]12` belongs -0.241%; to `OC(CNCCn1cccn1)c1cccc(Br)c1` (configuration not stated), 64.3%.
To `Cn1ccnc1C(=O)N[C@@H]1CN(CC2CCOCC2)[C@@H]2CCCO[C@@H]21` belongs -60%.
Turning to `Cc1nc(C2(O)CCCNCC2)sc1CCOc1ccccc1` (configuration not stated), the INHIBITION came to -48.5%.
To `CCCc1nc2c(c(C)c(C)n2Cc2ccccn2)c(N)c1CC` belongs 59.4%; to `CC(=O)Nc1ncc(S(=O)(=O)Nc2ccc3c(c2)OCCO3)s1`, -316%; to `CC1N(c2cnn(C)c2)C(=O)COC12CCN(c1ncccn1)CC2` (configuration not stated), -127%.
To `COc1ccc(CN2CCc3ncnc(C4CC4)c3CC2)cc1` belongs -30.4%; to `CN(Cc1ccco1)C1CCC12CCN(C(=O)c1ccnnc1)CC2` (configuration not stated), 53.3%.
`CC(C)(C)c1ncc(C(=O)NCc2ccccc2CN2CCCC2)s1`: the INHIBITION is listed as -23.4%.
To `CC(NC(=O)CN1CCN(c2ccncc2Cl)CC1)c1ccco1` (configuration not stated) belongs -106%; to `c1cc(CNCC2CNc3ccnn3C2)cc(OC2CCCC2)n1` (configuration not stated), -58.6%.
To `COc1ccccc1-n1nc(CC(C)C)nc1Cc1nnc(N)s1` belongs -59.7%.
To `O=C(O)c1cc2c(nc1-c1ccoc1)CCN(CC1CCOC1)CC2` (configuration not stated) belongs -108%.
Regarding `O=C1CC2(CCCNC2)C(=O)N1Cc1ccc(Cl)cc1` (configuration not stated), the INHIBITION was 51.8%.
For the compound `COc1c(F)cc(-c2cccc3c2OC(CN)C3)cc1F` (configuration not stated), the INHIBITION came out at 35.4%.
To `CCN1CCN(C2CCN(Cc3ncc(C(C)(C)C)o3)CC2)C1=O` belongs 53.1%.
To `Cc1nccn1CCCn1cncc1-c1ccc2c(c1)CCC(C)N2C` (configuration not stated) belongs 66.4%; to `Cc1cccc(C(=O)N2CC[C@@H]3[C@H]2CCC(=O)N3c2ccccc2)n1`, -87%.
To `O=C1COC2(CCN(c3ncccn3)CC2)CN1` belongs -86%; to `CCc1[nH]c2c(CNC(=O)C3CCN(C)C3)cc(C)cc2c1C` (configuration not stated), -5.66%.
With `CC(=O)N[C@@H]1CN(C2CCN(c3cccc(C)c3C)CC2)C[C@H]1C(C)C`, the INHIBITION is 57.7%.
With `Cc1cc(C)c2cc(CNCc3ccccc3)c3nn(C)c(=O)n3c2c1`, the INHIBITION was 65.4%.
To `CS(=O)(=O)N1CCCC1CS(=O)(=O)c1ccccc1` (configuration not stated) belongs -100%.
To `COc1nc2ccn(CCc3scnc3C)c(=O)c2cc1C#N` belongs -31.6%.
To `OCCOc1ccccc1CN1CCCC(O)(CO)C1` (configuration not stated) belongs -48.1%; to `N#Cc1ccc(CN2CCCC2Cn2cccn2)c(F)c1` (configuration not stated), -129%.
Consider `NC(=O)[C@@H]1CCCN1C(=O)c1cn(C/C=C/c2ccccc2)nn1`, for which the INHIBITION is on record as -88.2%.
To `Cc1ccc(CN2CCc3ncnc(OC(C)C)c3CC2)s1` belongs 0.437%; to `CNS(=O)(=O)CCCN1CCCC1c1noc(C)n1` (configuration not stated), -104%; to `NC(=O)C1CCN(C(=O)c2ccc(OCc3cscn3)cc2)CC1`, -12.2%.
For the compound `COCCNc1nc2c(c(NCC3CCOC3)n1)CCNCC2` (configuration not stated), the INHIBITION is listed as -47.9%.
To `CN(C)C(=O)CN1C(=O)C[C@@H]2[C@@H]1CCN2Cc1cccc(C#N)c1` belongs -63%.
To `CN1CCCN(c2nc3c(cnn3C(C)(C)C)c(=O)[nH]2)CC1` belongs -12.6%.
To `CN(CC(=O)NCC1CCCO1)Cc1nc2c(s1)CCCC2` (configuration not stated) belongs -39.8%.
As for `CCc1cnc2c(c1Nc1ccc(C)c(F)c1)c(=O)n(C)c(=O)n2C`, the INHIBITION is given as 41.1%.
To `COCCN(Cc1ccc(C)cc1)CC1CCOC1` (configuration not stated) belongs -104%; to `CC1(C)CC(N(Cc2ccccc2)Cc2c[nH]cn2)CC(C)(C)N1`, 20.7%; to `COCCN1CCC2(CC1)CC(NC(=O)COC)c1ccccc1O2` (configuration not stated), -38.3%.
To `Clc1ccc(CN2CCCCC2Cn2cncn2)c2ncccc12` (configuration not stated) belongs 17.8%; to `NC(=O)Cn1ccc(O)c(Cc2ccc(Cl)cc2Cl)c1=O`, -144%; to `CCn1cc(CN2CCN(Cc3cccc(OC)c3)C(=O)C2)cc1C#N`, 47.9%.
To `Cc1nc(COc2ccc(CNCCn3cccn3)cc2)cs1` belongs -107%; to `N[C@@H]1CC[C@@H]1NC(=O)c1ccccc1OC(F)(F)C(F)F`, 42.2%.
In the case of `c1cnnc(N2CCCC2CNCc2cscn2)c1` (configuration not stated), the INHIBITION was 35.8%.
To `Cc1cc(C(=O)N2CCCCC2C)ccc1NC(=O)N1CCOCC1` (configuration not stated) belongs -137%.
To `CCS(=O)(=O)N1CC(=O)N(Cc2ccccc2OC)CC(O)C1` (configuration not stated) belongs -105%; to `Cc1cccc(C2CCCN2Cc2nc(N)nc(N(C)C)n2)c1C` (configuration not stated), -12.4%; to `Cc1ccsc1CN(CCN(C)C)C(=O)c1ccccc1C#N`, 60.9%.
To `O=C(O)c1ccccc1-c1ccc(CNC(=O)C2CCOCC2)cc1` belongs -63.2%.
In the case of `CC(C)Nc1ncnc2c1CCN(C(=O)N1CCOCC1)CC2`, the INHIBITION is listed as -114%.
To `CC1=C[C@@H](CC#N)[C@H](C(C)C)C[C@H]1CC(=O)N1CCN(CCO)CC1` belongs 40%; to `CC(CNC1CCN(Cc2ccncc2)CC1)c1ccc(F)cc1F` (configuration not stated), 70%; to `CC1CN(Cc2cccc(C#N)c2)CCN1c1ccc2nncn2n1` (configuration not stated), 50.9%.
To `NCCc1nc(N[C@@H](CO)c2ccccc2)c2ccccc2n1` belongs -39.4%; to `COc1ccc(C2CCCN2C(=O)NCCn2ccnc2)cc1OC` (configuration not stated), -189%; to `Cc1ccc(CN2C[C@@H]3CCCO[C@@H]3[C@H](N(C)Cc3ccco3)C2)o1`, 39.7%.
To `CNC(=O)C1=NOC2(CCN(Cc3nccs3)C2)C1` (configuration not stated) belongs -90.7%; to `Nc1cc(-c2cccs2)nn(CC(=O)N2CCc3ccccc32)c1=O`, -13.9%.
Consider `COc1ccc(Cl)cc1NCc1cc(C)on1`, for which the INHIBITION is recorded as -142%.
As to `OC(CNCCn1cccn1)c1ccc(Br)cc1` (configuration not stated), the INHIBITION is given as -6.84%.

These data come from ChEMBL document CHEMBL4513216, “Probing the Open Global Health Chemical Diversity Library for Multistage-Active Starting Points for Next-Generation Antimalarials” (ACS Infect Dis, 2020).
